# Test results from PubChem BioAssay AID463193 (University of Pittsburgh Molecular Library Screening Center, 2010).
# The campaign covered roughly 190,000 compounds. About 1,900 (1%) were called active.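 Rule for the calls: active = percentage of spot-positive cells more than 3 SD above its plate mean, without a fluorescence outlier flag or 80% toxicity; inconclusive = no clear call, values can overlap the other calls; inactive = the rest.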 Many of the other results were omitted from the sample, so actives are more common in it than they were.
# Experiment: autophagy modulators in MEF cells, primary screen, imaging, high-content, MEF GFP-LC3 (AID 463193);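 for % cells with GFP-LC3 spots: spot-positive cell cutoff set from DMSO-treated cells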;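 for toxicity: cell loss after 18 h compound exposure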
# Settings: MEF GFP-LC3 puncta imaging, at 10 µM; % cells with GFP-LC3 spots: stronger effect = higher value; toxicity: measured here: cell loss, nuclei count
Structure (SMILES),% cells with GFP-LC3 spots,toxicity [%]
CCCOC(=O)c1[nH]c2c(c1C)C(=O)CC(c1cccs1)C2 (centres undefined),19% (active),63
CCOc1ccc(/C=N/NC(N)=S)cc1,19.6% (active),21.8
Cc1c(Br)c([N+](=O)[O-])nn1CC(=O)N1CCN(Cc2ccccc2)CC1,3.58% (inactive),7.29
COc1cc(CNc2ncn[nH]2)ccc1OCc1ccccc1C,0.305% (inactive),8.6
C=CCN1C(=O)C(Cc2ccc(OCC)cc2)SC1=Nc1ccc(C(=O)O)cc1 (centres undefined),9.61% (inactive),-5.34
Cc1ccc(NC(=O)OCCNC(=O)c2ccncc2)cc1,5.3% (inactive),0.481
Cc1ccc(NC(=O)c2oc3ccccc3c2C)c([N+](=O)[O-])c1,13.1% (active),22.2
CCCCN(CC(=O)NC(C)(C)C)C(=O)C(=O)Nc1ccc2c(c1)OCCO2,0.957% (inactive),5.19
CNc1nccc(-c2ccc(Cl)cc2)c1C#N,0.668% (inactive),-6.73
Nc1nonc1-c1nc2ccccc2n1Cc1ccc(F)cc1,17.1% (inactive),0.606
CN1CCN(NC(=O)c2ccc(S(=O)(=O)N3CCCCCC3)cc2)CC1,1.83% (inactive),28
Cc1c(/C=N\NC(=O)c2cc3ccccc3o2)c2ccccc2n1C,7.46% (active),40.9
CCN1C(=O)/C(=C\N2CCOCC2)SC1=S,5.71% (inactive),-3.29
CCCCNC(=O)CCn1c(=O)c2ccccc2n(Cc2cc(C)ccc2C)c1=O,8.22% (inactive),-3.52
CCC1CCc2c(sc(NC(C)=O)c2C#N)C1 (centres undefined),6.62% (inactive),-8.42
Cc1ccc(S(=O)(=O)NCCN2CCOCC2)cc1C,1.8% (inactive),15.4
CC(C)(C)NC(=O)CN(C(=O)c1csnn1)c1ccccc1-c1ccccc1,8.79% (active),5.01
CCOC(=O)N1CCN(C(=O)CSc2nc(C)nc3c2c(=O)n(C)c(=O)n3C)CC1,12.3% (inactive),3.6
CCCCc1ccc(NC(=S)N2CCCC(CO)C2)cc1 (centres undefined),11.5% (inactive),11.5
COc1cc(/C=N\Nc2ccc([N+](=O)[O-])cn2)ccc1OCC(=O)O,1.45% (inactive),-6.18
Cc1ccc(Nc2nc(CSc3nnnn3-c3ccccc3)cc(=O)[nH]2)cc1,3.58% (inactive),2.22

Structure (SMILES),% cells with GFP-LC3 spots,toxicity [%]
N=c1c2c(-c3ccccc3)c(-c3ccccc3)oc2ncn1Cc1ccco1,5.09% (inactive),-0.176
O=C(Nc1cccc([N+](=O)[O-])c1)Nc1ccc(Cl)cn1,1.56% (inactive),15.9
CCOC(=O)C1=C(C)OC(N)=C(C#N)C1c1cncc(-c2ccc(F)cc2)c1 (centres undefined),6.18% (inactive),10.5
CS(=O)(=O)N(CC(=O)N/N=C/c1ccccn1)c1ccc(Oc2ccccc2)cc1,19.6% (inactive),9.84
CCN(CC)S(=O)(=O)c1cc([N+](=O)[O-])ccc1N=Nc1c(O)n(C)c2ccccc12,39.2% (active),2.86
O=C(N/N=C/c1coc2ccccc2c1=O)c1cc2ccccc2o1,23.9% (inactive),5.54
O=C(Nc1cccc(F)c1)N1C2CCC1CC(O)(c1cccnc1)C2 (centres undefined),1.55% (inactive),2.7
Cc1cc(C)cc(NC(=S)NCCCN2CCOCC2)c1,12.3% (inactive),-2.96
COc1ccc(NC(=O)C(Br)C(C)C)cc1 (centres undefined),14.9% (inactive),8.32
CSc1ccc(CCNC(=O)C2CCN(c3nnc(-n4cccc4)s3)CC2)cc1,4.67% (inactive),3.56
COc1ccc(C(=O)Nc2cccc(S(C)(=O)=O)c2)cc1,7.34% (inactive),2.69
O=C1/C(=C\c2ccsc2)NC(=S)N1c1ccccc1,0.432% (inactive),4.12
Cc1ccc(NC(=O)CN(C)Cc2ccc(F)cc2)c([N+](=O)[O-])c1,5.2% (inactive),3.98
O=C(CCl)N(Cc1cccc([N+](=O)[O-])c1)c1cccc(Cl)c1,60.8% (active),58.5
O=C(NCc1ccco1)c1nn2cccnc2c1Cl,2.07% (inactive),-10.5
COc1ccc(C(=O)Nc2ccc(NC(=O)C(C)C)nc2)cc1,4.13% (inactive),-1.69
COc1cc(N=Cc2c(O)[nH]c3ccccc23)cc(OC)c1OC,1.9% (inactive),14.8
COCCNC(=O)Cn1cc2c(n1)CCCCC2,4.61% (inactive),-6.66
Cc1ccc(-n2c(O)c(C=Nc3ccc(S(=O)(=O)Nc4ncccn4)cc3)c3ccccc3c2=O)cc1C,3.56% (inactive),-8.78
O=C(Cc1ccccc1)NNS(=O)(=O)c1ccc([N+](=O)[O-])cc1,5.31% (inactive),-4.08
COc1ccc(OC)c(NC(=O)Cn2c(=O)oc3ccccc32)c1,18.4% (active),3.57
